This note sets out measurements from the supplement of paper PMC6805474.

This test has as its system Schistosoma mansoni schistosomula (LE). Description: XTT viability relative to DMSO control; higher = more viable (less active). The note with it: 72 h; 10 µM. How it is done: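 XTT/PMS was then added for a further 24 h (72 h total) and A450 was read. % viability = (sample - heat-killed control)/(DMSO control - heat-killed control) x 100, from duplicate wells in two independent experiments.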
Background: Formazan colour is commonly taken as a measure of viable cells.
Consider `COc1cccn2c(C(=O)N3CCCCC3)c(C(F)(F)F)nc12`, for which the XTT viability was found to be 95.7%.

Regarding `O[C@@H](c1cc(C(F)(F)F)nc2c(C(F)(F)F)cccc12)[C@H]1CCCCN1`, the XTT viability was -0.139%.

For `CS(=O)(=O)N1CCC(CCn2nc(Cc3cccc4ccccc34)c3c(N)ncnc32)CC1`, the XTT viability stood at 90.7%.

For the compound `CCOc1ccc(-c2nc(NC(=O)CS(=O)(=O)c3ccccc3)sc2C)cc1`, the XTT viability stood at 61.8%.

On to `c1ccc2c(c1)CN(CC1CC1)CC1(CCN(Cc3c[nH]c4cnccc34)CC1)O2`, for which the XTT viability stood at 58%.

`O=C(Nc1cccnc1)c1c(O)c2cccc3c2n(c1=O)CC3`: the XTT viability was 118%.

With `COc1cc2ncnc(NC3CCN(Cc4ccccc4)CC3)c2cc1OC`, the XTT viability turned out to be 86.5%.

Consider `COc1ccc2nccc(NC(=O)C3CCN(CCc4ccc(Cl)cc4)CC3)c2n1`, for which the XTT viability turned out to be 77.2%.

For the compound `COc1ccc(-c2nnc3ccc(-c4cccc(C(C)C)c4)cn23)cc1OC`, the XTT viability is 14.7%.

Take `O=C(c1cc2ccccc2o1)N1CCN(Cc2ccc3c(c2)OCO3)CC1`: the XTT viability came out at 110%.

Take `COc1ccc2nc(C)cc(OCC(=O)Nc3ccccc3OC)c2c1`: the XTT viability turned out to be 108%.

For `CCCNC(=O)N1CCC2(CC1)CC(=O)c1cc(C)ccc1O2`, the XTT viability is 102%.

As for `CC(=O)N(CCN(C(=O)c1ccc(F)cc1)c1ccccc1)c1ccccc1`, the XTT viability amounted to 117%.

For the compound `CCc1nc2ccc(C(=O)NCc3ccc4c(c3)OCO4)cn2c1N(C)Cc1cccs1`, the XTT viability was 140%.

With `CC(C)(C)n1nc(Cc2cccc3ccccc23)c2c(N)ncnc21`, the XTT viability worked out at 85.5%.

As for `O=C(c1ccco1)N(CCCn1ccnc1)c1nc2c(Cl)cccc2s1`, the XTT viability amounted to 46.4%.

As for `Cc1cc(O)nc(-n2nc(C)cc2C)n1`, the XTT viability is 93.1%.

`CC(=O)Nc1ccc(NC(=O)c2cc(-c3cc(Cl)ccc3O)[nH]n2)cc1`: the XTT viability was 94.2%.

Regarding `CCc1cc(=O)n(C)c(SC(C)C(=O)Nc2ccc(F)cc2)n1` (stereo not given), the XTT viability worked out at 115%.

Turning to `CN1CCN(S(=O)(=O)c2ccc(-c3ccc4c(Nc5ncc(Cl)cn5)ccnc4c3)cc2)CC1`, the XTT viability worked out at 32.4%.

`O=C(Nc1ccc(C(F)(F)F)c(C(F)(F)F)c1)c1cc(Cl)ccc1O`: the XTT viability amounted to 35.4%.

Regarding `CC(C)(C)C(=O)N(CCCCCCN1C[C@H](O)[C@@H](O)[C@H](O)[C@H]1CO)C1CCCCCC1`, the XTT viability is 122%.

As for `CCN(CC)S(=O)(=O)c1ccc(C(=O)Nc2cc(C)nn2-c2nc(C)c(C)c(=O)[nH]2)cc1`, the XTT viability came to 80.6%.

In the case of `COc1ccc(-c2onc(C(F)(F)F)c2-c2ccc(Cl)cc2)c(O)c1`, the XTT viability was 0.0885%.

As to `FC(F)(F)c1cc(NCCc2ccccc2)nc(-c2ccccn2)n1`, the XTT viability was 58.7%.

Take `CCOc1ccccc1NC(C)C(=O)Nc1cc(C(F)(F)F)ccc1N1CCOCC1` (stereo not given): the XTT viability stood at 96%.

Take `Cc1cc(C(=O)Nc2ccc(-c3ccccc3)cc2)no1`: the XTT viability is 90.7%.

Take `NCCCC(N)(C(=O)O)C(F)F` (stereo not given): the XTT viability stood at 87.1%.

With `O=C(NC1CC1)c1ccc(N2CCC(Cc3ccccc3)CC2)nc1`, the XTT viability stood at 91.1%.

Regarding `c1coc(CNc2nc(N3CCCCC3)nc3ccccc23)c1`, the XTT viability stood at 99.5%.

With `O=C(Cn1ccnc1[N+](=O)[O-])NCc1ccccc1`, the XTT viability came to 89.2%.

In the case of `CCc1ccccc1-n1c(C)cn2c3c(=O)n(C(C(=O)OC)C(C)C)c(=O)n(C)c3nc12` (stereo not given), the XTT viability was 108%.

In the case of `Nc1ncnc2[nH]nc(Cc3cccc4ccccc34)c12`, the XTT viability is 94.1%.

Consider `CCCn1c(CNc2ccccc2O)nc2ccccc21`, for which the XTT viability was found to be 337%.

For `CCOc1ccc(OCC(=O)Nc2cc(C)cc(C)c2)cc1`, the XTT viability was 67%.

Regarding `COc1cc(C2=NCCN2)ccc1-n1cc(-c2cccc(C3=NCCN3)c2)nn1`, the XTT viability is 77.2%.

Turning to `O=C(Nc1ccccc1)c1ccc(-c2cc3ccncc3cc2OC2CCNCC2)s1`, the XTT viability was -18.1%.

In the case of `CC1=NN(c2nc3ccccc3s2)C(=O)C1Cc1cccc2ccccc12` (stereo not given), the XTT viability turned out to be 61.8%.

For the compound `CC1CC1C(=O)NC1CCN(CC2(c3ccccc3)CCCCC2)CC1` (stereo not given), the XTT viability was found to be 82.4%.

For `CC1CCCN(C(=O)C(C)Nc2cc(Cl)ccc2N2CCOCC2)C1` (stereo not given), the XTT viability was found to be 137%.
